Values without a mark were called inactive.
These compounds were tested on Meloidogyne hapla J2 (assay: proportion of mobile M. hapla J2 relative to DMSO control (fraction of DMSO control); higher = more viable, less nematicidal, active = 0.7 or less). Conditions: 60 µM; 5 days; temperature: 20 °C.
Experimental: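 DODA library (846 commercial 1,3,4- and 1,2,4-oxadiazole compounds plus commercial nematicide controls) screened at a single dose of 60 µM (0.6% DMSO) in 96-well plates, two biological replicates. Read-outs: C. elegans N2 L1 survival/reproduction score at day 6, 20 °C (0: 0-10 worms, 1: 11-20, 2: 21-50, 3: >50, 4: overgrown/starved). C. elegans daf-2 dauer, D. dipsaci and M. hapla J2 mobility at day 5, 20 °C, and P. penetrans mobility at day 5, 20 °C, each relative to DMSO controls. M. hapla egg hatching at day 12, 25 °C, relative to the mean of 8 DMSO wells on the same plate.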

Question: Which “proportion of mobile M. hapla J2” value does the source give for `CC(C)(C)C(=O)CSc1nnc(-c2ccc(Cl)cc2Cl)o1` here?
Answer: Its value is 0.873.

Question: With `CC(C)CCC(=O)Nc1ccccc1-c1nc(-c2ccccn2)no1` as the compound, how does the “proportion of mobile M. hapla J2” value read?
Answer: The value was 1.03.

Question: For `CCOc1nc(-c2ccccc2)ccc1-c1noc(-c2ccccc2F)n1`, which “proportion of mobile M. hapla J2” value is on record?
Answer: Its value is 0.926.

Question: For `Cc1ccc(-c2noc(COc3ccc(Br)cc3)n2)cc1`, which “proportion of mobile M. hapla J2” value is on record?
Answer: The value was 1.

Question: How did the “proportion of mobile M. hapla J2” value turn out when `COc1cccc(-c2noc(-c3ccc(C)cc3)n2)c1` was run?
Answer: Its value is 0.948.

Question: With `Cc1ccc(-c2nnc(SCc3ccccc3C)o2)cc1` as the compound, how does the “proportion of mobile M. hapla J2” value read?
Answer: Its value is 1.06.

Question: Which “proportion of mobile M. hapla J2” value does the source give for `Cc1cccc(-c2nc(-c3ccc(Br)cc3)no2)c1` here?
Answer: The value was 1.01.

Question: Which “proportion of mobile M. hapla J2” value does the source give for `O=C(CSc1nnc(-c2ccco2)o1)Nc1cccc2ccccc12` here?
Answer: Its value is 0.956.

Question: How did the “proportion of mobile M. hapla J2” value turn out when `COc1cccc(-c2noc(COc3ccc4ccccc4c3)n2)c1` was run?
Answer: The value was 1.04.

Question: Which “proportion of mobile M. hapla J2” value does the source give for `Cc1ccc(-c2nnc(SCC(=O)Nc3ccccc3)o2)cc1` here?
Answer: Its value is 0.996.

Question: Which “proportion of mobile M. hapla J2” value does the source give for `Cc1ccc(-c2noc(-c3cccc(C)c3)n2)cc1` here?
Answer: The value was 0.947.

Question: With `Cc1ccc(-c2nc(C3CCCCC3)no2)cc1` as the compound, how does the “proportion of mobile M. hapla J2” value read?
Answer: Its value is 1.01.

Question: For `CCOc1ccccc1-c1nc(-c2cccc(C)c2)no1`, which “proportion of mobile M. hapla J2” value is on record?
Answer: The value was 0.982.

Question: With `c1csc(-c2nnc(-c3cccs3)o2)c1` as the compound, how does the “proportion of mobile M. hapla J2” value read?
Answer: Its value is 0.754.

Question: For `CCCc1ccc(-c2ccc(-c3nc(-c4ccccn4)no3)cc2)cc1`, which “proportion of mobile M. hapla J2” value is on record?
Answer: Its value is 0.978.

Question: Which “proportion of mobile M. hapla J2” value does the source give for `COc1ccccc1-c1nnc(SCc2ccccc2C)o1` here?
Answer: Its value is 0.929.

Question: With `CCOc1ccccc1-c1nc(-c2ccc(Br)cc2)no1` as the compound, how does the “proportion of mobile M. hapla J2” value read?
Answer: Its value is 0.916.

Question: Which “proportion of mobile M. hapla J2” value does the source give for `O=C(CSc1nnc(-c2ccccc2)o1)c1ccc(Br)cc1` here?
Answer: The value was 0.966.

Question: Which “proportion of mobile M. hapla J2” value does the source give for `Clc1ccc(-c2noc(-c3ccccc3Br)n2)cc1` here?
Answer: Its value is 0.995.

Question: For `O=C(CSc1nnc(-c2ccccc2Cl)o1)Nc1ccc(F)cc1`, which “proportion of mobile M. hapla J2” value is on record?
Answer: The value was 0.896.

Question: How did the “proportion of mobile M. hapla J2” value turn out when `Cc1cccc(-c2noc(-c3ccccc3Cl)n2)c1` was run?
Answer: Its value is 0.894.

Question: Which “proportion of mobile M. hapla J2” value does the source give for `Cc1ccc(-c2nc(-c3cccc(C(F)(F)F)c3)no2)cc1` here?
Answer: Its value is 1.04.

Question: How did the “proportion of mobile M. hapla J2” value turn out when `Cc1cccc(OC(C)c2nc(-c3ccncc3)no2)c1` (stereo not given) was run?
Answer: Its value is 0.988.

Question: For `Brc1ccc(OCc2nc(-c3ccc4c(c3)OCO4)no2)cc1`, which “proportion of mobile M. hapla J2” value is on record?
Answer: Its value is 0.943.

Question: Which “proportion of mobile M. hapla J2” value does the source give for `COc1cccc(-c2noc(-c3ccc(Cl)cc3)n2)c1` here?
Answer: The value was 0.983.

Question: How did the “proportion of mobile M. hapla J2” value turn out when `Cc1cc(OCc2nc(-c3ccccn3)no2)ccc1Br` was run?
Answer: Its value is 0.937.

Question: Which “proportion of mobile M. hapla J2” value does the source give for `Cc1ccc(OCc2nc(-c3ccc(Cl)cc3)no2)cc1C` here?
Answer: Its value is 1.05.

Question: How did the “proportion of mobile M. hapla J2” value turn out when `Cc1cccc(-c2noc(-c3cccc(Cl)c3)n2)c1` was run?
Answer: Its value is 1.

Question: How did the “proportion of mobile M. hapla J2” value turn out when `Brc1cccc(-c2nnc(SCc3ccccc3)o2)c1` was run?
Answer: The value was 0.968.

Question: With `COc1cccc(-c2noc(COc3ccc(Cl)cc3)n2)c1` as the compound, how does the “proportion of mobile M. hapla J2” value read?
Answer: The value was 0.993.

Question: For `COc1ccc(-c2noc(COc3ccc(Br)c(C)c3)n2)cc1`, which “proportion of mobile M. hapla J2” value is on record?
Answer: Its value is 0.972.

Question: `Cc1cc(OCc2nc(-c3ccncc3)no2)ccc1Cl` was tested. Which “proportion of mobile M. hapla J2” value did it give?
Answer: The value was 0.921.

Question: For `COc1cccc(NC(=O)CSc2nnc(-c3ccc(C)cc3)o2)c1`, which “proportion of mobile M. hapla J2” value is on record?
Answer: Its value is 1.04.

Question: With `Cc1ccc(-c2noc(COc3ccccc3Cl)n2)cc1` as the compound, how does the “proportion of mobile M. hapla J2” value read?
Answer: Its value is 0.96.

Question: With `Cc1cccc(-c2noc(-c3ccc(F)cc3)n2)c1` as the compound, how does the “proportion of mobile M. hapla J2” value read?
Answer: The value was 0.642 (active).

Question: For `CCCCSc1nnc(-c2ccc(Br)cc2)o1`, which “proportion of mobile M. hapla J2” value is on record?
Answer: Its value is 1.

Question: With `Cc1ccc(-c2nnc(SCc3ccccc3C#N)o2)cc1` as the compound, how does the “proportion of mobile M. hapla J2” value read?
Answer: Its value is 0.937.

Question: Which “proportion of mobile M. hapla J2” value does the source give for `CCC(=O)Nc1ccccc1-c1nc(-c2ccccn2)no1` here?
Answer: Its value is 0.865.

Question: With `CN(C)C(=O)c1ccccc1-c1nc(-c2ccccc2Cl)no1` as the compound, how does the “proportion of mobile M. hapla J2” value read?
Answer: Its value is 0.882.

Question: `COC(=O)c1ccc(NC(=O)CSc2nnc(-c3ccc(Cl)cc3Cl)o2)cc1` was tested. Which “proportion of mobile M. hapla J2” value did it give?
Answer: Its value is 0.929.

From the supplement of paper PMC11219838
